What all share (experiment): DAPPL (digital affinity profiling via proximity ligation, sequencing); 10 mM Tris-HCl pH 7.5, 50 mM NaCl, 1 mM DTT, 4% glycerol, room temperature, 30 min; GST-TFs on glutathione beads, 16-mer random dsDNA library, 0.1% formaldehyde crosslink after washing; high values mean tight binding
In one assay the target is T1, FLI1 (Homo sapiens, UniProt Q01543 1-452).
T1 sequence: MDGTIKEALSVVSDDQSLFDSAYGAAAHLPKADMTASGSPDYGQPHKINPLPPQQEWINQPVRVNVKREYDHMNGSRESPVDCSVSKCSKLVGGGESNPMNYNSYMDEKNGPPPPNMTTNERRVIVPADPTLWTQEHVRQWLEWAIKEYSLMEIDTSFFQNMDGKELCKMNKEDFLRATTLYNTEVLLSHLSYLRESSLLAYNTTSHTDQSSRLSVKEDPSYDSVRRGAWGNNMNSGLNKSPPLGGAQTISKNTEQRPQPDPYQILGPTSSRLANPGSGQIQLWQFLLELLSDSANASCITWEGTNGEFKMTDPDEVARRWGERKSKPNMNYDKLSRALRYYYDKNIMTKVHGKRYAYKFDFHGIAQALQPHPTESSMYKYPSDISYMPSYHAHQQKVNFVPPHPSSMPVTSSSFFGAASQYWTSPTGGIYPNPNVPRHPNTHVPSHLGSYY
The settings on record: protein: recombinant; tags: N-terminal GST; dsDNA, one strand shown. A digest of the protocol:
(§1)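 Beads coated with glutathione captured GST-fused human transcription factors that had been expressed in yeast, and the factors were then given DNA barcodes and pooled with a tag-only sample. The pools were incubated with 200 nmole of a random double-stranded 16-mer DNA library in Tris/NaCl/DTT/glycerol buffer for 30 min at room temperature, washed, crosslinked with 0.1% formaldehyde and proximity-ligated with BsaI/T4 ligase at 37 °C for 1 h. PCR amplification and Illumina NextSeq500 sequencing came last. Binding signal is each hexamer's read frequency for a factor divided by its frequency for the tag-only sample.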

The target in the next assay is T2, GABPA (Homo sapiens, UniProt Q06546 1-454).
T2 sequence: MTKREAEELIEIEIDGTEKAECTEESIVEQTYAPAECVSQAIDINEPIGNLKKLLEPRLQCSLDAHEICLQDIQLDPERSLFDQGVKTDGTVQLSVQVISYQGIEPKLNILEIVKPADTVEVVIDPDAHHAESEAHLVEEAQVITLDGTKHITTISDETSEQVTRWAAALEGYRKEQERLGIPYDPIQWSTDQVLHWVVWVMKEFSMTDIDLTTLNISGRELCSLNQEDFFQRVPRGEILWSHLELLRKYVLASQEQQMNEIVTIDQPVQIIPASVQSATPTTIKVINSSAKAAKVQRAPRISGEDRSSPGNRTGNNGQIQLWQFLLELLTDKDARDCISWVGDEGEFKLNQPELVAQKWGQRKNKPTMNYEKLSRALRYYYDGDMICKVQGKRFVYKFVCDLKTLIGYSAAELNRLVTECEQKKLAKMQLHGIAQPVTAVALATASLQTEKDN
The settings on record: protein: recombinant; tags: N-terminal GST; dsDNA, one strand shown. The procedure, abridged: as §1

The target of the next assay is T3, ERG (Homo sapiens, UniProt P11308 1-479).
T3 sequence: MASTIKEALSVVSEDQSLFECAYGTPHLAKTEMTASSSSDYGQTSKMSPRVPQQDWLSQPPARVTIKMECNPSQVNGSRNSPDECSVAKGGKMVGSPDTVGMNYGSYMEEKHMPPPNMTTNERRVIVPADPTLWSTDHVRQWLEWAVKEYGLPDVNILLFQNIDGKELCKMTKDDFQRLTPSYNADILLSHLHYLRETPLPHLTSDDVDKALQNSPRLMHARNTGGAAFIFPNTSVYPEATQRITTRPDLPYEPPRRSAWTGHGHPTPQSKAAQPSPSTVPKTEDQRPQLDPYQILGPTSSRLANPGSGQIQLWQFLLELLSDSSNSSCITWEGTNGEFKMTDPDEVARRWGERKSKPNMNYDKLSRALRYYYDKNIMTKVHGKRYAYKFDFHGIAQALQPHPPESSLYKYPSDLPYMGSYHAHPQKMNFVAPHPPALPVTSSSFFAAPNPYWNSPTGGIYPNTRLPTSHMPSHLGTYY
The settings on record: protein: recombinant; tags: N-terminal GST; dsDNA, one strand shown. A digest of the protocol:
as §1

In a further assay the target is ELF1 (Homo sapiens, UniProt P32519 1-619). The settings on record: protein: recombinant; tags: N-terminal GST; dsDNA, one strand shown. A digest of the protocol: as §1
Chain of ELF1 (P32519 whole entry): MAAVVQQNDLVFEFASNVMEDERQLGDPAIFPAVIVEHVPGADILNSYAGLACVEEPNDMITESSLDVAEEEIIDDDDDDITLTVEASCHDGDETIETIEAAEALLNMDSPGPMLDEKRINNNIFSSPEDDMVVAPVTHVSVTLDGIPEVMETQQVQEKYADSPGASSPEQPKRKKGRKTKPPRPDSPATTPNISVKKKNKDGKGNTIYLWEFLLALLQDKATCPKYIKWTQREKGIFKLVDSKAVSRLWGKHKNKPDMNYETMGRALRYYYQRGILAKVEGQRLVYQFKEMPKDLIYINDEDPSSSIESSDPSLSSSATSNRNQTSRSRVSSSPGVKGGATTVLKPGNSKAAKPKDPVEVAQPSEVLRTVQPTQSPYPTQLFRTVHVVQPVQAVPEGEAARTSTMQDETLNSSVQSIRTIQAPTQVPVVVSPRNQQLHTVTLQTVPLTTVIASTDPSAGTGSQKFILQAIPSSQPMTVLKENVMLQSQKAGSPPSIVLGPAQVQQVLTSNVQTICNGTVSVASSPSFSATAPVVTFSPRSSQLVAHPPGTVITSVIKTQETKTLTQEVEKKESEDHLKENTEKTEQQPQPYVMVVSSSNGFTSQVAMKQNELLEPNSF
The next assay has as its target T4, EHF (Homo sapiens, UniProt Q9NZC4 1-300).
T4 sequence: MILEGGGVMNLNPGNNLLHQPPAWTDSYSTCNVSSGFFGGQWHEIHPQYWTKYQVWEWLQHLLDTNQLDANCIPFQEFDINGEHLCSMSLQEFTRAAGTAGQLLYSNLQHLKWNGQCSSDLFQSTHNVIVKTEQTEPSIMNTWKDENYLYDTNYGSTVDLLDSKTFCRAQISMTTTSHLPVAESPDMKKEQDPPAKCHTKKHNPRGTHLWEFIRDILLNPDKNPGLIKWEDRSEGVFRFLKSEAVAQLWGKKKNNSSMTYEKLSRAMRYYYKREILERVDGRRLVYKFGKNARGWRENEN
The settings on record: protein: recombinant; tags: N-terminal GST; dsDNA, one strand shown. A digest of the protocol:
as §1

In another assay the target is SPI1 (Homo sapiens, UniProt P17947 1-270). The settings on record: protein: recombinant; tags: N-terminal GST; dsDNA, one strand shown. A digest of the protocol:
as §1

Another assay concerns the target SPIB (Homo sapiens, UniProt Q01892 1-262). The settings on record: protein: recombinant; tags: N-terminal GST; dsDNA, one strand shown. A digest of the protocol:
as §1

For a further assay, the target named is T5, FEV (Homo sapiens, UniProt Q99581 1-238).
T5 sequence: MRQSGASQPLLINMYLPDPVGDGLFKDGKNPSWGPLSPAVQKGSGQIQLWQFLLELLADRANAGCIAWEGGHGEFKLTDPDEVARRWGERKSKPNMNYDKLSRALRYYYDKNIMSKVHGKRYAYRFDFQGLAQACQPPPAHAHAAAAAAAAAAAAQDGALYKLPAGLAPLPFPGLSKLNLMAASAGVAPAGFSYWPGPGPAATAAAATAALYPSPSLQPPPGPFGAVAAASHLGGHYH
Conditions: protein: recombinant; tags: N-terminal GST; dsDNA, one strand shown. A digest of the protocol: as §1

In another assay the target is ETV5 (Homo sapiens, UniProt P41161 1-510). Conditions: protein: recombinant; tags: N-terminal GST; dsDNA, one strand shown. A digest of the protocol: as §1
Chain of ETV5 (P41161 whole entry): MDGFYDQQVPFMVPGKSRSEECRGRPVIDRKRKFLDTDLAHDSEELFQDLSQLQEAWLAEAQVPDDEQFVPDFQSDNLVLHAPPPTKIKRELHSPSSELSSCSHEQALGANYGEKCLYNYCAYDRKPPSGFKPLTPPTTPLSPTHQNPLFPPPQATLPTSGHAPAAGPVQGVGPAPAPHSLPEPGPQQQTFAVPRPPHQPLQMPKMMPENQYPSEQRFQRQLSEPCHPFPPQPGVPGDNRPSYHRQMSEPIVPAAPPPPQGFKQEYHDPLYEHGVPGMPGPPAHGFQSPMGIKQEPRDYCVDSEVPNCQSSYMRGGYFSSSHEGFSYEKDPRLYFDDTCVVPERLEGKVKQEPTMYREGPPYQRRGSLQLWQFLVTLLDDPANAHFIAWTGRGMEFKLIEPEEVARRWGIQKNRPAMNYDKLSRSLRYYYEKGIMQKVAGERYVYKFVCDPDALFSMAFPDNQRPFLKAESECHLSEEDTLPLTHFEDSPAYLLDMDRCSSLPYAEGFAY
The next assay concerns the target HSF1 (Homo sapiens, UniProt Q00613 1-529). Conditions: protein: recombinant; tags: N-terminal GST; chain copies: 3; dsDNA, one strand shown. The procedure, abridged: as §1
Another assay concerns the target T6, SPIC (Homo sapiens, UniProt Q8N5J4 1-248).
T6 sequence: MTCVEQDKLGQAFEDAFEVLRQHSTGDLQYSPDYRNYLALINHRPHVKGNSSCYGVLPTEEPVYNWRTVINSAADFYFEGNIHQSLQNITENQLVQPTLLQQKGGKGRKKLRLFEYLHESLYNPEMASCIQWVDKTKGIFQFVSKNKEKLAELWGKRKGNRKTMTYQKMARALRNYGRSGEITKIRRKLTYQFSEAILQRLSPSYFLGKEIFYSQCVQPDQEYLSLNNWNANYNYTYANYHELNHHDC
The settings on record: protein: recombinant; tags: N-terminal GST; dsDNA, one strand shown. The procedure, abridged: as §1

The target of a further assay is ELF4 (Homo sapiens, UniProt Q99607 1-663). The settings on record: protein: recombinant; tags: N-terminal GST; dsDNA, one strand shown. The procedure, abridged:
as §1

The next assay concerns the target T7, ELK4 (Homo sapiens, UniProt P28324-2 1-405).
T7 sequence: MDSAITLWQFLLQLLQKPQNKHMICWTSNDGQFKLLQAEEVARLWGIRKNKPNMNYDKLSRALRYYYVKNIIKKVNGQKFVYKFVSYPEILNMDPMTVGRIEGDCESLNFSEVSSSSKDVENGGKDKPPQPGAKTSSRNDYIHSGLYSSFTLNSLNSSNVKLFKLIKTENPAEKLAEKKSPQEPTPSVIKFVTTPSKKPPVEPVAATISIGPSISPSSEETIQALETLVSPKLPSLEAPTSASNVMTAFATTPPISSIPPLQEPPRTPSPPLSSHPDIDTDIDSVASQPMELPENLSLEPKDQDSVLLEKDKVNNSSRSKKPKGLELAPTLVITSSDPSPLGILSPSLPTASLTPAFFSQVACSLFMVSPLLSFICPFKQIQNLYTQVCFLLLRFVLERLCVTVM
The settings on record: protein: recombinant; tags: N-terminal GST; dsDNA, one strand shown. A digest of the protocol: as §1

The target in the next assay is T8, ETV2 (Homo sapiens, UniProt O00321 1-342).
T8 sequence: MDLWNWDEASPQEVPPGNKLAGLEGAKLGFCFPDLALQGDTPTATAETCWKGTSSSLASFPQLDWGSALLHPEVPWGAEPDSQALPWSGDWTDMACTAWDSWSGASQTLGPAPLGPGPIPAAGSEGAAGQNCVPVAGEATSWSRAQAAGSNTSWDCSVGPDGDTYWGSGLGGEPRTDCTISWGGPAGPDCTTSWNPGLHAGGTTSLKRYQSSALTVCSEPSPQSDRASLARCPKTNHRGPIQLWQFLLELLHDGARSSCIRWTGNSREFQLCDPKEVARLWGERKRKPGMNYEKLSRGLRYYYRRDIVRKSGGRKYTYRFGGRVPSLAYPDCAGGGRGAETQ
The settings on record: protein: recombinant; tags: N-terminal GST; dsDNA, one strand shown. A digest of the protocol:
as §1

The target of the next assay is T9, ELF3 (Homo sapiens, UniProt P78545 1-371).
T9 sequence: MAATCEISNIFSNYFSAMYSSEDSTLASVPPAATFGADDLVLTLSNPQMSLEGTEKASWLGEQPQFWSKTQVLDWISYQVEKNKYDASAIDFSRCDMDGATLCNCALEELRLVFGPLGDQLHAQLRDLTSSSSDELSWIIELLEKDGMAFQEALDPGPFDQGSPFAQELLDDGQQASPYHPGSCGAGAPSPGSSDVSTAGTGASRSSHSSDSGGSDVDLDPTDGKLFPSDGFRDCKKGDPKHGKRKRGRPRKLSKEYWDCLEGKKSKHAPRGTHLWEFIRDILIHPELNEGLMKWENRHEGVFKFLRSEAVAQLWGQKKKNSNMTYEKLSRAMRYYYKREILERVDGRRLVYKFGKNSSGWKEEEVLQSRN
Conditions: protein: recombinant; tags: N-terminal GST; dsDNA, one strand shown. A digest of the protocol:
as §1

Another assay has as its target ETV1 (Homo sapiens, UniProt P50549 1-477). Conditions: protein: recombinant; tags: N-terminal GST; dsDNA, one strand shown. The procedure, abridged: as §1

Chain of ETV1 (P50549 whole entry): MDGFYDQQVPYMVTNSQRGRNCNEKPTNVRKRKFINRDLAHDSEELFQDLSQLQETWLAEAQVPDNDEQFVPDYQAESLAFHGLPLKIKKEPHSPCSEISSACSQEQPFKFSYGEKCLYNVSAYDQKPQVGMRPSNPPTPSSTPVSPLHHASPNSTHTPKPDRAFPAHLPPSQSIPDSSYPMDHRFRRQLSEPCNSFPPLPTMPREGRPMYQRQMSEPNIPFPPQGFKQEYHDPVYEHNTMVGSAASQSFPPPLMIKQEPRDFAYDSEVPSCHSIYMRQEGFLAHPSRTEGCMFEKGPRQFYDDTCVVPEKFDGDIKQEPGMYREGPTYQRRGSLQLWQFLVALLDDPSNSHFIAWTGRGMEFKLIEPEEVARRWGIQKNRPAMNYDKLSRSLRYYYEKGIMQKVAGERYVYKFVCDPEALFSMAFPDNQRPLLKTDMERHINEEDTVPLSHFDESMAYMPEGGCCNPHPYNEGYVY
Chain of HSF1 (Q00613 whole entry): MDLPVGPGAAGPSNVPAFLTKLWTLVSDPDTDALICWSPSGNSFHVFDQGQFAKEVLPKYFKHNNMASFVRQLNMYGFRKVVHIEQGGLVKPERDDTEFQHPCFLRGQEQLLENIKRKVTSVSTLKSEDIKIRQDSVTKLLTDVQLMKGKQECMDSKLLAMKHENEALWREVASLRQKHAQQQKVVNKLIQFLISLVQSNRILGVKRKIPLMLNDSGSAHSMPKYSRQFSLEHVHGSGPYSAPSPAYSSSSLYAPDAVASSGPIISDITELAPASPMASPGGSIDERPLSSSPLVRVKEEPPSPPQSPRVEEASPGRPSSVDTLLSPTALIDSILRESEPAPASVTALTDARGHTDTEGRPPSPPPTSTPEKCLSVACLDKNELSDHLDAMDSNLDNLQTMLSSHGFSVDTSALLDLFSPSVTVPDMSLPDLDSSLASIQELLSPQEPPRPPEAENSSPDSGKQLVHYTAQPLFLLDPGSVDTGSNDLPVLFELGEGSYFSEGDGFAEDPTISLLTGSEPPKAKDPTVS
Chain of ELF4 (Q99607 whole entry): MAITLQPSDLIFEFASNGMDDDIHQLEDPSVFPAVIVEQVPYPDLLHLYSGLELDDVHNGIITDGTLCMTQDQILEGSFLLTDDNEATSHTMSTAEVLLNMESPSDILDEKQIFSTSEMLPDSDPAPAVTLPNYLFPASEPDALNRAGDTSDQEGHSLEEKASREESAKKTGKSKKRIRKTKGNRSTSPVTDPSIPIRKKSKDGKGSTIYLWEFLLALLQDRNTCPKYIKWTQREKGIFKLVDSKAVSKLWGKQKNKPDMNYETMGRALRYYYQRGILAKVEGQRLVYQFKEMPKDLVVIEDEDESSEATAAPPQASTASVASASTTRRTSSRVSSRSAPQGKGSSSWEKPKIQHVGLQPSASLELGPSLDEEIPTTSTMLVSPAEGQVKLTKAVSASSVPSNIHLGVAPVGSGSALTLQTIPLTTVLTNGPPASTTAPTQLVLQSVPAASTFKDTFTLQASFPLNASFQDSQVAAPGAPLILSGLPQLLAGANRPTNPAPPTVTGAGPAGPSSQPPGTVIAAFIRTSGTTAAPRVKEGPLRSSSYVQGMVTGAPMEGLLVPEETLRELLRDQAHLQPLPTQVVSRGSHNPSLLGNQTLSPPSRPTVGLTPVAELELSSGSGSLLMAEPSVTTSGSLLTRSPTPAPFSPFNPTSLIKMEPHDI
Chain of SPIB (Q01892 whole entry): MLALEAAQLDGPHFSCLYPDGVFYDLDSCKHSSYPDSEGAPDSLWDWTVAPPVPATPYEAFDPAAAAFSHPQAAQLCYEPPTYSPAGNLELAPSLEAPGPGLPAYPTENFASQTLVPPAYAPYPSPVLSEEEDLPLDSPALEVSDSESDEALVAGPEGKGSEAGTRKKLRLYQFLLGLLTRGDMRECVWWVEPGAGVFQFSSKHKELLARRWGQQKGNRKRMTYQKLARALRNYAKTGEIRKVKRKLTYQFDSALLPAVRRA

GAAAAC: the binding signal is 1.04 fold enrichment (6-mer frequency, TF over GST control) in the assay with FLI1; 1.05 fold enrichment (6-mer frequency, TF over GST control) with GABPA; 1.09 fold enrichment (6-mer frequency, TF over GST control) in the assay with ERG; 1.06 fold enrichment (6-mer frequency, TF over GST control) in the assay with ELF1; 1.09 fold enrichment (6-mer frequency, TF over GST control) in the assay with EHF; 1.07 fold enrichment (6-mer frequency, TF over GST control) in the assay with SPI1. Also, the binding signal in the assay with SPIB is 1 fold enrichment (6-mer frequency, TF over GST control); with FEV, 1.08 fold enrichment (6-mer frequency, TF over GST control); with ETV5 it was 1.13 fold enrichment (6-mer frequency, TF over GST control); with HSF1 it was 1.08 fold enrichment (6-mer frequency, TF over GST control); in the assay with SPIC it was 1.21 fold enrichment (6-mer frequency, TF over GST control); with ELF4 it was 1.12 fold enrichment (6-mer frequency, TF over GST control). The binding signal was 1.16 fold enrichment (6-mer frequency, TF over GST control) with ELK4; 1.04 fold enrichment (6-mer frequency, TF over GST control) in the assay with ETV2; 1.08 fold enrichment (6-mer frequency, TF over GST control) with ELF3; 1.13 fold enrichment (6-mer frequency, TF over GST control) in the assay with ETV1.

(Values after paper PMC7862700, “An all-to-all approach to the identification of sequence-specific readers for epigenetic DNA modifications on cytosine”.)
